# Where “and” joins values, the source holds several entries; their conditions need not be identical. Equal values may be shown once. Some structures have more than one record in an assay (separate samples or runs), and their calls can disagree. Calls of active or inactive are those of the source. A call without a number means that no potency is given here. Unless noted, calls follow the shape of the dose curve; as a rule, active = well fitted curve in the direction sought with a large enough effect in the repeat runs; inconclusive = weak or mixed curves; inactive = no such curve, though single readings can be large; an effect the other way counts as inactive or inconclusive.
# Experiments:
# [1] = qHTS assay to identify small molecule antagonists of the thyroid receptor (TR) signaling pathway (AID 743065); also: nearly all actives have a fitted effect of over 55% in size; also: potency is read from the fitted curve at half-maximal effect
# How it was run: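 GH3.TRE-Luc rat pituitary cells carrying two TR response elements driving luciferase were plated for 4 h, given compound plus 1 nM T3 (final), and incubated 23.5 h at 37 C. ONE-Glo luminescence measured reporter inhibition; CellTiter-Fluor fluorescence tracked cytotoxicity.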
# [2] = test system: thyroid hormone receptor (rat, GH3 cells); assay: qHTS assay to identify small molecule agonists of the thyroid receptor (TR) signaling pathway (AID 743066; calls by dose curve)
# [3] = biological target: Estrogen receptor (Homo sapiens) (UniProt P03372); assay: qHTS assay to identify small molecule antagonists of the estrogen receptor alpha (ER-alpha) signaling pathway (AID 743069; active = well fitted curve in the direction sought with a large enough effect in the signal ratio in the repeat runs, not every such curve was filed as active; inconclusive = weak or mixed curves, or effect the other way; inactive = no such curve, though single readings can be large or run the other way; the % refers to the signal ratio; also: potency is read from the fitted curve at half-maximal effect)
# Sequence of Estrogen receptor (Homo sapiens) (P03372 whole entry, looked up): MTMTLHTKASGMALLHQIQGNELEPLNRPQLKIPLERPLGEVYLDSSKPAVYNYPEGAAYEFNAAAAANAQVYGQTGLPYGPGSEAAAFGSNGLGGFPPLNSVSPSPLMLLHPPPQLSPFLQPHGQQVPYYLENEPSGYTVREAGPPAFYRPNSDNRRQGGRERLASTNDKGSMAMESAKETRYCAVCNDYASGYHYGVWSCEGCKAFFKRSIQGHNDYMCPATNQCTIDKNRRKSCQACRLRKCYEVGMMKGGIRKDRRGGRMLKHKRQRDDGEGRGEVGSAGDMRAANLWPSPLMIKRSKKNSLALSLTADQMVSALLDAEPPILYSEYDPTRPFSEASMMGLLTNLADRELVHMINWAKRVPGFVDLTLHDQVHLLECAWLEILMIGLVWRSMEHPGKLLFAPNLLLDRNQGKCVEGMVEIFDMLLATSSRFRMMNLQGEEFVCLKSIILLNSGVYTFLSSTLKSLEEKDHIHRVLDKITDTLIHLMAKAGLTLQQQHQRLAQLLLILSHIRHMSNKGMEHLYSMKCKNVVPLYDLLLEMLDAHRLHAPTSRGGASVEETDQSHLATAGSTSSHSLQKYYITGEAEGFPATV
# How it was run: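 Screening used a UAS-driven beta-lactamase reporter integrated into HEK293 cells expressing ER-alpha, stimulated with 17beta-estradiol alongside test compounds over 18 hr at 37C; signal came from LiveBLAzer B/G FRET fluorescence.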
# [4] = qHTS assay to identify small molecule antagonists of the estrogen receptor alpha (ER-alpha) signaling pathway - cell viability counter screen (AID 743074; calls by dose curve; also: nearly all actives have a fitted effect of over 45% in size)
# [5] = biological target: Estrogen receptor (Homo sapiens) (UniProt P03372); assay: qHTS assay to identify small molecule agonists of the estrogen receptor alpha (ER-alpha) signaling pathway (AID 743075; calls by dose curve; also: potency is read from the fitted curve at half-maximal effect)
# [6] = biological target: Estrogen receptor (Homo sapiens) (UniProt P03372); assay: qHTS assay to identify small molecule agonists of the estrogen receptor alpha (ER-alpha) signaling pathway using the BG1 cell line (AID 743079); also: nearly all actives have a fitted effect of over 20% in size; also: potency is read from the fitted curve at half-maximal effect
# [7] = qHTS assay to identify small molecule antagonists of the estrogen receptor alpha (ER-alpha) signaling pathway using the BG1 cell line (AID 743080; calls by dose curve;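 also: BG1 cells stimulated with 17beta-estradiol alongside compound; nearly all actives have a fitted effect of over 25% in size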; also: potency is read from the fitted curve at half-maximal effect)
# How it was run: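 Readout is ONE-Glo luminescence, taken 30 min at room temperature after reagent addition, preceded by a CellTiter-Fluor viability read; BG1-Luc-4E2 cells had received compound and 17beta-estradiol for 21.5 h at 37 C.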
# [8] = qHTS assay to identify small molecule antagonists of the estrogen receptor alpha (ER-alpha) signaling pathway using the BG1 cell line - cell viability counter screen (AID 743081);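 also: compound given together with 17beta-estradiol as the ER stimulus; nearly all actives have a fitted effect of over 45% in size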; also: potency is read from the fitted curve at half-maximal effect
# [9] = biological target: Aromatase (Homo sapiens) (UniProt P11511); assay: qHTS assay to identify aromatase inhibitors (AID 743083); also: nearly all actives have a fitted effect of over 55% in size; also: potency is read from the fitted curve at half-maximal effect
# Sequence of Aromatase (Homo sapiens) (P11511 whole entry, looked up): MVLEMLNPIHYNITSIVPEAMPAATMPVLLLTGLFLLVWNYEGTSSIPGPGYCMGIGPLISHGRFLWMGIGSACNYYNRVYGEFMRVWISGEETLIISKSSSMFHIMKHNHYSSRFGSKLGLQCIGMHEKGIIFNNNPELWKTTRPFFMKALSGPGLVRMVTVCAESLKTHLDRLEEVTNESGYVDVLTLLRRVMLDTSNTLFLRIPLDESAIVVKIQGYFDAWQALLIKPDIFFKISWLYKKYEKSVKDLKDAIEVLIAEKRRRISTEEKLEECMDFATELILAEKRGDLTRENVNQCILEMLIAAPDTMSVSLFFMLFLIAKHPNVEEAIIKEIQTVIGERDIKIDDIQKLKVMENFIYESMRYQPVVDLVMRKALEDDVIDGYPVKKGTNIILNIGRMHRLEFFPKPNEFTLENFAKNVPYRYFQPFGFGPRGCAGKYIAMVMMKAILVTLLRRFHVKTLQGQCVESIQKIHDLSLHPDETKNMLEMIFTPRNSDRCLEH
# [10] = qHTS assay to identify aromatase inhibitors - cell viability counter screen (AID 743084);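 also: cells stimulated with testosterone during compound exposure; nearly all actives have a fitted effect of over 55% in size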; also: potency is read from the fitted curve at half-maximal effect
# [11] = biological target: Aryl hydrocarbon receptor (Homo sapiens) (UniProt P35869); assay: qHTS assay to identify small molecule that activate the aryl hydrocarbon receptor (AhR) signaling pathway (AID 743085); also: nearly all actives have a fitted effect of over 15% in size; also: potency is read from the fitted curve at half-maximal effect;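 as to activation: HG2L7.5c1 human HepG2 liver cells with stably integrated DRE-driven firefly reporter; series mostly up to about 70 µM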
# Sequence of Aryl hydrocarbon receptor (Homo sapiens) (P35869 whole entry, looked up): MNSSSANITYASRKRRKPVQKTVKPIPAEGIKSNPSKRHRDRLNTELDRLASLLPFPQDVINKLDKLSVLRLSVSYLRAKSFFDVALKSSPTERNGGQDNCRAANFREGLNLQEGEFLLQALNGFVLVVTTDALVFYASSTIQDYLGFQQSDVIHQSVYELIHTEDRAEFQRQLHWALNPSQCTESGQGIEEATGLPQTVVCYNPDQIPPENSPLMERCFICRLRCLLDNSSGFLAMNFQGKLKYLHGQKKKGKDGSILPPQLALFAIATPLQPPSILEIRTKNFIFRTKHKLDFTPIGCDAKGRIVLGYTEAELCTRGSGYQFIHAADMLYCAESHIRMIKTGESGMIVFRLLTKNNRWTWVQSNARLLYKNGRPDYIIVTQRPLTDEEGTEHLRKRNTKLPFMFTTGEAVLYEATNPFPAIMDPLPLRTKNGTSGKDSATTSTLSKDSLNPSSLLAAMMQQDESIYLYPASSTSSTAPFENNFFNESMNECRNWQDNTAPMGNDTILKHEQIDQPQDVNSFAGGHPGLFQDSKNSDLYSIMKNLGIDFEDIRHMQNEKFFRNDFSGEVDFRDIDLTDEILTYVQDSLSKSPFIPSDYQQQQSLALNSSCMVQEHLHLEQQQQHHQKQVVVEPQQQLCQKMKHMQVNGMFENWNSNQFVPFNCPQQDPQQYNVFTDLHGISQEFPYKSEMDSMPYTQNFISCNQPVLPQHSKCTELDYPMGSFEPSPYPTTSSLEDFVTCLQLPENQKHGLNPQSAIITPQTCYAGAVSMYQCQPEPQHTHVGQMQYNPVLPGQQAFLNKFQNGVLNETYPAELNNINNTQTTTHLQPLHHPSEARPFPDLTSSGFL
# How it was run: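 Luminescence read-out: ONE-Glo reagent, 30 min at room temperature, in HG2L7.5c1 HepG2 reporter cells treated 24 h at 37C. Viability was measured beforehand by CellTiter-Fluor fluorescence after 30 min at 37C.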
# [12] = qHTS assay to identify small molecule that activate the aryl hydrocarbon receptor (AhR) signaling pathway - cell viability counter screen (AID 743086); also: nearly all actives have a fitted effect of over 45% in size; also: potency is read from the fitted curve at half-maximal effect
# How it was run: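 HepG2-AhR-luc (HG2L7.5c1) cells, 4000/well, were preincubated 5 h at 37C, exposed to compound in qHTS format for 24 hr at 37C, then given CellTiter-Fluor for 30 min; viability was read as fluorescence in the reporter wells.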
# [13] = qHTS assay to identify small molecule antagonists of the peroxisome proliferator-activated receptor gamma (PPARg) signaling pathway - cell viability counter screen (AID 743194); also: nearly all actives have a fitted effect of over 55% in size
# How it was run: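 PPARg-UAS-bla HEK293H cells were plated, rested 5 h at 37 C, then treated with compounds plus rosiglitazone (50 nM final) for 17 h at 37 C; viability was then read by CellTiter-Glo luminescence after 30 min at room temperature.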
# [14] = qHTS assay for small molecule agonists of the antioxidant response element (ARE) signaling pathway (AID 743202; active = well fitted activation curve with a large enough effect in the signal ratio in the repeat runs, not every such curve was filed as active; inconclusive = weak or mixed curves, or effect the other way; inactive = no such curve, though single readings can be large or run the other way; the % refers to the signal ratio; also: potency is read from the fitted curve at half-maximal effect)
# How it was run: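 Steps: seed ARE-bla HepG2 cells (2,000/well); incubate 5 h at 37 C; add compounds by pin tool; incubate 16 h at 37 C; add FRET substrate; read fluorescence after 2 h at RT.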
# [15] = qHTS assay for small molecule activators of the heat shock response signaling pathway - cell viability counter screen (AID 743209); also: nearly all actives have a fitted effect of over 50% in size; also: potency is read from the fitted curve at half-maximal effect
# How it was run: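 Viability of HSE-bla HeLa cells is measured with CellTiter-Glo in the wells already used for the reporter read. Compound exposure lasts 5 h at 37 C, and luminescence is read after 30 min at room temperature.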
# [16] = qHTS assay for small molecule activators of the heat shock response signaling pathway (AID 743210; active = well fitted activation curve with a large enough effect in the signal ratio in the repeat runs, with a control signal flat, not every such curve was filed as active; inconclusive = weak or mixed curves; the % refers to the signal ratio;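 also: HeLa cells with beta-lactamase reporter driven by heat shock elements; series mostly up to about 63 µM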)
# How it was run: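 Activation of heat shock element-controlled beta-lactamase expression is measured in HeLa cells by LiveBLAzer FRET fluorescence, with compound exposure lasting 5 h at 37 C and substrate loading 2.5 h at room temperature.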
# [17] = qHTS assay to identify small molecule agonists of the peroxisome proliferator-activated receptor delta (PPARd) signaling pathway - cell viability counter screen (AID 743211); also: nearly all actives have a fitted effect of over 55% in size
# How it was run: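 Read-out: CellTiter-Glo luminescence, 30 min RT, measured in the same wells as the beta-lactamase reporter. Cells: GeneBLAzer PPAR delta UAS-bla HEK293H, 3000 cells/well, compound exposure 17 h at 37C.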
# [18] = biological target: Peroxisome proliferator-activated receptor gamma (Homo sapiens) (UniProt P37231); assay: qHTS assay to identify small molecule agonists of the peroxisome proliferator-activated receptor gamma (PPARg) signaling pathway (AID 743094; active = well fitted activation curve with a large enough effect in the signal ratio in the repeat runs, not every such curve was filed as active; inconclusive = weak or mixed curves, or effect the other way; inactive = no such curve, though single readings can be large or run the other way; the % refers to the signal ratio)
# Sequence of Peroxisome proliferator-activated receptor gamma (Homo sapiens) (P37231 whole entry, looked up): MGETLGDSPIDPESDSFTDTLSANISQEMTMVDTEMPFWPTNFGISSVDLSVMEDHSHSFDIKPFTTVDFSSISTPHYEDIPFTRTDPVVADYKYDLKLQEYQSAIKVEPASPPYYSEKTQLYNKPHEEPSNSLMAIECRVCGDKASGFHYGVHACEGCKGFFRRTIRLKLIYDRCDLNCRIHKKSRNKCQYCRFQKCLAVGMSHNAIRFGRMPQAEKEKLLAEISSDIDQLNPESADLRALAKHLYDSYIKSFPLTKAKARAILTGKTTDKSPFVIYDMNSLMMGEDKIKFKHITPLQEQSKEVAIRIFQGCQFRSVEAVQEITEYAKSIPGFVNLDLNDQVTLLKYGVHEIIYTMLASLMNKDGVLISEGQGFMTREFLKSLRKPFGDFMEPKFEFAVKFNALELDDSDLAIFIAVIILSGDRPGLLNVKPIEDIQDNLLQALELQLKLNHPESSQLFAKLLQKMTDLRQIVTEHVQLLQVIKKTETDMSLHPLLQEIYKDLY
# How it was run: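 Reporter activation was scored by fluorescence of cleaved LiveBLAzer B/G substrate (1 h, room temperature) in PPARg-bla HEK293H cells previously treated 17 h at 37C with DMSO-dissolved compounds.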
# [19] = biological target: Peroxisome proliferator-activated receptor gamma (Homo sapiens) (UniProt P37231); assay: qHTS assay to identify small molecule antagonists of the peroxisome proliferator-activated receptor gamma (PPARg) signaling pathway (AID 743191; calls by dose curve; also: series mostly up to about 63 µM; nearly all actives have a fitted effect of over 30% in size)
# How it was run: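 GeneBLAzer PPARg UAS-bla HEK293H cells carrying a UAS-driven beta-lactamase reporter were plated at 3000 cells/well, preincubated 5 h at 37C, then given compound for 17 h at 37C; LiveBLAzer B/G FRET substrate was read after 1 h at room temperature.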
# [20] = qHTS assay for small molecule agonists of the antioxidant response element (ARE) signaling pathway - cell viability counter screen (AID 743203; calls by dose curve; also: nearly all actives have a fitted effect of over 55% in size)
# How it was run: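 Viability counter screen: stably transfected ARE-bla HepG2 line, 16 hrs compound exposure at 37C/5% CO2, ATP-based CellTiter-Glo luminescence measured in the reporter wells.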
Compound,Potency [1],outcome [2],Potency [3],Potency [4],Potency [5],Potency [6],Potency [7],Potency [8],Potency [9],Potency [10],Potency [11],Potency [12],Potency [13],Potency [14],Potency [15],Potency [16],Potency [17],Potency [18],Potency [19],Potency [20]
OC[C@@H](O)[C@@H](O)CO,inactive,inactive,inactive,inactive,inactive,inactive,inactive,inactive,inactive,inactive,inactive,inactive,inactive,inactive,inactive,inactive,inactive,–,–,–
CCc1ccc(Br)cc1,inactive,inactive,inactive,inactive,inactive,–,inactive,inactive,inactive,inactive,inactive,inactive,inactive,inactive,inactive,inactive,inactive,inactive,inactive,inactive
C=C(CC)C(=O)c1ccc(OCC(=O)O)c(Cl)c1Cl,26.6 µM (active) and 54.1 µM (active),inactive,inactive,inactive,inactive and 68.7 µM [fluorescent] (active),inactive,–,inactive,inactive,inactive,inactive,inactive and 68.1 µM (active),inactive,0.764 µM (active),18.8 µM (active),–,inactive,–,–,inactive
S=c1nccc[nH]1,inactive,inactive,inactive,inactive,–,30.7 µM (active),inactive,inactive,inactive,inactive,inactive,inactive,inactive,–,inactive,–,inactive,inactive,–,–
COc1cc(/C=C/c2ccccc2)oc(=O)c1,inactive,inactive,inactive,inactive,inactive,2.52 µM (active),–,inactive,inactive,inactive,–,inactive,inactive,–,inactive,inactive,inactive,–,inactive,inactive
c1ccsc1,inactive,inactive,inactive,inactive,inactive,–,–,inactive,inactive,–,inactive,inactive,inactive,–,inactive,inactive,inactive,–,inactive,inactive
O=C1CCc2cc(OCCCCc3nnnn3C3CCCCC3)ccc2N1,inactive,inactive,inactive,inactive,inactive,inactive,–,inactive,inactive,inactive,inactive,inactive,inactive,–,inactive,inactive,inactive,inactive,inactive,inactive
CC[N+](CC)(CC)CCOc1ccc(/C=C/c2ccccc2)cc1,29.8 µM (active),inactive,5.35 µM [inconclusive] (active),inactive,inactive,–,29.8 µM (active),inactive,29.8 µM (active),inactive,inactive,inactive,inactive,–,inactive,–,inactive,inactive,inactive,inactive
CC(C)Cn1cnc2c(N)nc3ccccc3c21,inactive,inactive,inactive,inactive,inactive,–,–,–,inactive,inactive,9.44 µM (active),inactive,inactive,–,inactive,inactive,inactive,inactive,–,inactive
CCn1c2ccccc2c2cc([N+](=O)[O-])ccc21,inactive,inactive,inactive,inactive,inactive,inactive,inactive,inactive,inactive,inactive,–,inactive,inactive,inactive,inactive,–,inactive,–,–,inactive
OC1CCC(C2CCCCC2)CC1 (stereo not given),inactive,inactive,inactive,inactive,inactive,–,inactive,inactive,inactive,inactive,inactive,inactive,inactive,–,inactive,inactive,–,inactive,–,inactive
CC(CO)Oc1ccccc1 (stereo not given),inactive,inactive,inactive,inactive,inactive,inactive,inactive,inactive,inactive,–,inactive,inactive,inactive,inactive,inactive,inactive,inactive,–,inactive,inactive
CNc1ccc([N+](=O)[O-])cc1,27.4 µM (active),inactive,inactive,inactive,inactive,34.4 µM (active),–,48.7 µM (active),12.2 µM (active),34.4 µM (active),54.6 µM (active),–,inactive,inactive,12.3 µM (active),–,–,inactive,–,–
CC1=Nc2ccccc2C1(C)C,inactive,inactive,inactive,inactive,inactive,inactive,inactive,inactive,inactive,inactive,inactive,inactive,inactive,inactive,inactive,–,inactive,–,–,inactive
Cc1cc(=O)oc2cc(O)cc(O)c12,inactive,inactive,inactive,inactive,inactive,–,inactive,–,inactive,–,15.4 µM (active),inactive,inactive,–,inactive,–,inactive,–,–,inactive
C=C(C)c1cccc(C(=C)C)c1,inactive,inactive,inactive,inactive,inactive,–,inactive,–,inactive,inactive,inactive,inactive,inactive,inactive,inactive,inactive,inactive,inactive,inactive,inactive
CC1(C)CC(O)CC(C)(C)N1,inactive,inactive,inactive,inactive,inactive,inactive,inactive,inactive,inactive,inactive,–,inactive,inactive,inactive,inactive,–,inactive,–,–,–
